The nature of assay [1]: qHTS assay to identify small molecule agonists of the estrogen receptor alpha (ER-alpha) signaling pathway in the presence of an antagonist - cell viability counter screen (AID 1259386).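 Note: cells exposed to compounds for 22 h at 37 °C before the viability read; nearly all actives have a fitted effect of over 30% in size.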 Note: potency is the fitted concentration of half-maximal effect. The essentials: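 In this counter screen, compound effects on VM7Luc4E2 viability were tested in the presence of the antagonist ICI-182,780 at 10.0nM final. Compounds were dosed at 15 concentrations, exposure lasted 22hr, and the CellTiter-Fluor signal was read.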
(In general: In qHTS, concentration-response curves come from the screen itself.)

Assay [2] can be described thus: qHTS assay to identify small molecule agonists of the TGF-beta/Smad signaling pathway - cell viability counter screen (AID 1346829). Note: top concentration of the series differs between compounds; nearly all actives have a fitted effect of over 45% in size. The essentials: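 SBE-bla HEK 293T cells plated overnight, compound exposure 5 hr at 37 C. Viability read in the same wells by CellTiter-Glo luminescence after 30 min at room temperature, following the beta-lactamase read.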
Assay [3] in a line: qHTS assay to identify small molecule agonists of the TGF-beta/Smad signaling pathway (AID 1346859; active = well fitted activation curve with a large enough effect in the signal ratio in the repeat runs, not every such curve was filed as active; the % refers to the signal ratio; note: series mostly up to about 77 µM). The essentials:
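Beta-lactamase reporter activity downstream of Smad binding elements was measured in stably transfected HEK 293T cells; compounds were incubated for 5 hr, substrate for 2 hr at room temperature.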

The target of assay [4] is Thyrotropin-releasing hormone receptor (Homo sapiens) (UniProt P34981). Briefly: qHTS assay to identify small molecule antagonists of the thyrotropin-releasing hormone receptor (TRHR) signaling pathway (AID 1346877; active = well fitted inhibition curve with a large enough effect in the repeat runs, not every such curve was filed as active; note: series mostly up to about 51 µM). The essentials:
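Kinetic fluorescence (3 min, 1 s resolution) following stimulation with TRH at 1 nM final; HEK293 cells bearing human TRHR; 5 min compound preincubation at RT; concentration-response over 15 points, triplicates.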

Assay [5] has the same target. Nature of the assay: qHTS assay to identify small molecule agonists of the thyrotropin-releasing hormone receptor (TRHR) signaling pathway (AID 1346891; calls by dose curve;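 note: HEK293 cells expressing TRHR with calcium dye readout; series mostly up to about 58 µM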). The essentials:
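Overnight-plated (18 h, 37 °C, 5% CO2) TRHR-Hek293 cells; 2 h calcium dye at 37 °C; compound in DMSO; 3-min kinetic fluorescence read.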

Assay [6] is described as follows: Caspase-3/7 induction in HepG2 cells by small molecules, qHTS assay (AID 1346978). Note: nearly all actives have a fitted effect of over 15% in size. The essentials:
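Wild-type HepG2 cells (2,000/well) were settled 5 h at 37 C, 5% CO2, then exposed to compounds in DMSO for 17 h. Caspase-3/7 activity was read by luminescence 30 min after adding Caspase-Glo 3/7 reagent at room temperature.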

Assay [7] can be described thus: Caspase-3/7 induction in CHO-K1 cells by small molecules, qHTS cell viability counter screen (AID 1346979). Note: nearly all actives have a fitted effect of over 35% in size. Note: potency is the fitted concentration of half-maximal effect. The essentials:
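Multiplexed with Caspase-Glo 3/7 in CHO-K1 cells, this counter screen added CellTiter-Fluor after 16hr of compound exposure and recorded fluorescence 1hr later.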

The nature of assay [8]: Caspase-3/7 induction in CHO-K1 cells by small molecules, qHTS assay (AID 1346980). Note: nearly all actives have a fitted effect of over 15% in size. The essentials: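 Wild-type cells were seeded at 1,500 per well and settled 5 hr at 37 C, 5% CO2, then exposed to DMSO-dissolved compounds for 17 hr. Caspase-Glo 3/7 reagent was added, and luminescence was read after 30min at room temperature.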
Assay [9] can be described thus: Caspase-3/7 induction in HepG2 cells by small molecules, qHTS cell viability counter screen (AID 1346981). Note: nearly all actives have a fitted effect of over 30% in size. Note: potency is the fitted concentration of half-maximal effect. The essentials: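 In this quantitative HTS counter screen, compounds delivered in DMSO were left on unmodified HepG2 cells for 16 hr at 37 C. Viability was then determined fluorometrically with CellTiter-Fluor, in parallel with caspase-3/7 induction in the same wells.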

The target in assay [10] is Nuclear receptor subfamily 1 group I member 2 (Homo sapiens) (UniProt O75469). Nature of the assay: Human pregnane X receptor (PXR) small molecule agonists, qHTS assay (AID 1346982). Note: nearly all actives have a fitted effect of over 35% in size. Note: potency is the fitted concentration of half-maximal effect. The essentials: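 Reporter HepG2 cells expressing PXR-Luc are cultured in charcoal-stripped FBS (5%), treated with compounds for 24 hr at 37 C, and assayed by ONE-Glo luminescence after 30 min at room temperature.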

Assay [11] addresses Progesterone receptor (Homo sapiens) (UniProt P06401). Nature of the assay: qHTS assay to identify small molecule antagonists of the progesterone receptor (PR) signaling pathway (AID 1346795; active = well fitted inhibition curve with a large enough effect in the signal ratio in the repeat runs, not every such curve was filed as active; the % refers to the signal ratio; note: potency is the fitted concentration of half-maximal effect). The essentials: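 Screening used a GripTite HEK293T line with PR-responsive UAS-beta-lactamase. Cells were challenged with compound in the presence of 1 nM R5020 final for 16 hr at 37C; B/G FRET substrate, 2 hr room temperature, fluorescence.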

Assay [12] is described as follows: qHTS assay to identify small molecule antagonists of the TGF-beta/Smad signaling pathway - cell viability counter screen (AID 1346824). Note: nearly all actives have a fitted effect of over 50% in size. Note: potency is the fitted concentration of half-maximal effect. The essentials:
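SBE-bla HEK 293T cells were plated overnight at 37 C, then given compounds in DMSO plus TGF-beta1 (added as 0.25 ng/mL solution) for 5 hr. After the bla read, CellTiter-Glo was added to the same wells and luminescence read after 30 min at room temperature.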

Assay [13] can be described thus: Human pregnane X receptor (PXR) small molecule agonists, qHTS cell viability counter screen (AID 1346977). Note: nearly all actives have a fitted effect of over 50% in size. The essentials:
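After a 5hr pre-incubation, PXR-Luc HepG2 cells received compounds plus positive control in DMSO and were kept 24hr at 37C. Cell viability was quantified by fluorescence from CellTiter-Fluor added for the final hour.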

The nature of assay [14]: qHTS assay to identify small molecule agonists of the progesterone receptor (PR) signaling pathway - cell viability counter screen (AID 1346799; calls by dose curve; note: nearly all actives have a fitted effect of over 45% in size). The essentials:
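Using the same plates as the PR reporter screen, HEK293T PR-UAS-bla cells received compounds for 16 hr at 37C and were then lysed with CellTiter-Glo; luminescence was read 30 min later at room temperature.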

A short description of assay [15]: qHTS assay to identify small molecule antagonists of the progesterone receptor (PR) signaling pathway - cell viability counter screen (AID 1346798). Note: series mostly up to about 92 µM; nearly all actives have a fitted effect of over 50% in size. The essentials:
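Measures cytotoxicity in parallel with the PR antagonist reporter read: HEK293T PR-UAS-bla cells get compound and R5020 for 16 hr, and remaining viable cells are quantified by CellTiter-Glo luminescence.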

In assay [16] the target is Progesterone receptor (Homo sapiens) (UniProt P06401). Briefly: qHTS assay to identify small molecule agonists of the progesterone receptor (PR) signaling pathway (AID 1346784; calls by dose curve; note: nearly all actives have a fitted effect of over 30% in size). The essentials:
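Seed PR-UAS-bla HEK 293T cells (2% charcoal-stripped FBS), incubate 6 hr at 37C; add compounds in DMSO, 16 hr at 37C; add LiveBLAzer B/G substrate, 2 hr RT; read fluorescence intensity.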

Unmarked numbers belong to inactive results. Inconclusive results are not listed. The source made the active and inactive calls. Unless noted, calls come from the whole dose curve; as a rule, active = well fitted curve in the direction sought with a large enough effect in the repeat runs; inconclusive = weak or mixed curves; inactive = no such curve, though single readings can be large; an effect the other way counts as inactive or inconclusive.

Sequence of Thyrotropin-releasing hormone receptor (Homo sapiens) (P34981 whole entry, looked up): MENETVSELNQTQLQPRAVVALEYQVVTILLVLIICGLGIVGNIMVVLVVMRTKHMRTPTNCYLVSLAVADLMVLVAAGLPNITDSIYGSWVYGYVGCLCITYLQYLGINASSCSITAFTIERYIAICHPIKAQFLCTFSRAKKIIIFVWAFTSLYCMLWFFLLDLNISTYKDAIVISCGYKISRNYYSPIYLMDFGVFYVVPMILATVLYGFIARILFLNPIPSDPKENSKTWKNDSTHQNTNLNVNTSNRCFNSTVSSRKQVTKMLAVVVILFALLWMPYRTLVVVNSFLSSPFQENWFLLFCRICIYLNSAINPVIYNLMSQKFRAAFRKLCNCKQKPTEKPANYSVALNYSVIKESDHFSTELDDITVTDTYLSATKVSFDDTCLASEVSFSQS
Sequence of Nuclear receptor subfamily 1 group I member 2 (Homo sapiens) (O75469 whole entry, looked up): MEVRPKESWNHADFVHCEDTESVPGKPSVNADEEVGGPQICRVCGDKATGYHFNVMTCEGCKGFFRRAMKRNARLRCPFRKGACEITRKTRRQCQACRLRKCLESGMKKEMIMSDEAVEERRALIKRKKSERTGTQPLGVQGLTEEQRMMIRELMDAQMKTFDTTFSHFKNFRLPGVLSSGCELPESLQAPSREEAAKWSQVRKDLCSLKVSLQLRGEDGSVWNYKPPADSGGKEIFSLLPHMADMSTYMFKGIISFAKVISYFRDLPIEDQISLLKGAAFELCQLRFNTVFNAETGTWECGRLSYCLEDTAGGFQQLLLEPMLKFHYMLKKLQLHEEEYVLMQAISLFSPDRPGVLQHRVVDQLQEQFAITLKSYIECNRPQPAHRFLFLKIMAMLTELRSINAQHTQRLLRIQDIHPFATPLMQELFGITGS
Sequence of Progesterone receptor (Homo sapiens) (P06401 whole entry, looked up): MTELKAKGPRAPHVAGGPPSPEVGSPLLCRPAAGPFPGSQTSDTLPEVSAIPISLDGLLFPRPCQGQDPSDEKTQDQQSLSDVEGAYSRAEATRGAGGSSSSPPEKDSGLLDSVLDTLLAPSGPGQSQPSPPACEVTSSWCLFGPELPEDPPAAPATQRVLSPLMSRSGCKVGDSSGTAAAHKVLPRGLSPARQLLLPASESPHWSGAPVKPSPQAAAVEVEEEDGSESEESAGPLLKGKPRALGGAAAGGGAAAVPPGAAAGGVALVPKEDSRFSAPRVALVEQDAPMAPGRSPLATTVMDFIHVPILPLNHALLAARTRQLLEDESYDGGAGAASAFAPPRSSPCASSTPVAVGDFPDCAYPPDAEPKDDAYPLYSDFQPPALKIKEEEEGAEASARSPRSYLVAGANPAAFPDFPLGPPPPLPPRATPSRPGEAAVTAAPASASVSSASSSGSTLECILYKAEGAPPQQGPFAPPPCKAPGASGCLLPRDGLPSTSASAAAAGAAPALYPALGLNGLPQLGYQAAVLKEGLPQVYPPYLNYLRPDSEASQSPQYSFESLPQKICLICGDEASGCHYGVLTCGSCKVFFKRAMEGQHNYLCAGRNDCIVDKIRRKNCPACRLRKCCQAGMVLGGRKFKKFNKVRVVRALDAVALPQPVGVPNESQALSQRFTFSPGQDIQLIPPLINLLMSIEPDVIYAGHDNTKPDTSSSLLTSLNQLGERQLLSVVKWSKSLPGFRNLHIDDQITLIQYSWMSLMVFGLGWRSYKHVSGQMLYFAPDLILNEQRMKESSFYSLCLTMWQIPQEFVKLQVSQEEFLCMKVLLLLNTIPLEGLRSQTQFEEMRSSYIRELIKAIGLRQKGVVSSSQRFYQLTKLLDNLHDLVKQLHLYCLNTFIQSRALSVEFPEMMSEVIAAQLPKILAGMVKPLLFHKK

Take `Oc1cc2c(cc1O)[C@H]1c3ccc(O)c(O)c3OC[C@@]1(O)C2`: the Potency in assay [1] is 27.6 µM (active); in assay [7], 27.6 µM (active); in assay [9], 55.1 µM (active). Besides, the Potency entry in [2], in assay [3], in assay [5], in assay [6], in assay [8] and in assay [10] was “inactive” each time. Moreover, the call in assay [4] was inactive.

On to `COc1ccccc1NC(=O)c1cc2ccccc2cc1O`, for which the Potency entry in assay [1], in [3], in assay [6], in [8] and in [9] was “inactive” each time. In addition, the Potency in [11] was 24.3 µM (active); in [12] it was 49 µM (active); in assay [10], 24.3 µM (active).

For the compound `Cc1cc(O)ccc1O`, the Potency entry in assay [12], in [2], in [3], in [5], in [13] and in [6] was “inactive” in each case. Also, the Potency result in assay [8] was “inactive”. Besides, the call in [4] was inactive. Also, in [7], the Potency is 31 µM (active).

For `CCCCCC[C@@H](O)C/C=C\CCCCCCCC(=O)OCC(O)CO` (stereo partly specified), the Potency entry in assay [1], in [11], in assay [14], in [12], in assay [2] and in [3] was “inactive” each time. Moreover, the Potency result in [5], in assay [13], in assay [6], in [7], in assay [8] and in assay [9] was “inactive” throughout. For the same compound, the result in assay [4] was inactive. Besides, in assay [10], the Potency was 34.4 µM (active).

Consider `OC(CCN1CCCC1)(c1ccccc1)C1CCCCC1` (stereo unspecified), for which the Potency entry in assay [1], in assay [15], in assay [14], in [12], in assay [2] and in assay [3] was “inactive” throughout. Further, the Potency entry in assay [5], in assay [6], in assay [7], in assay [8] and in assay [9] was “inactive” in each case. For the same compound, the compound was called inactive in assay [4].

Take `Nc1nc2ccc([N+](=O)[O-])cc2s1`: the Potency is 54.5 µM (active) in assay [1], 47.2 µM (active) in assay [7], 61.1 µM (active) in assay [9] and 30.6 µM (active) in assay [10]. The Potency result in assay [12], in [3], in [5] and in assay [6] was “inactive” each time. For the same compound, the result in [4] was inactive.

On to `CC(C)COCC(CN(Cc1ccccc1)c1ccccc1)N1CCCC1` (stereo unspecified), for which the Potency entry in assay [1] and in [5] was “inactive” each time. Also, the Potency in assay [11], in assay [7] and in assay [9] was 29.8 µM (active) throughout. Besides, the compound was classed as inactive in assay [4].

In the case of `CC(=O)[C@H]1[C@H](C#N)C[C@H]2[C@@H]3CC=C4C[C@@H](O)CC[C@]4(C)[C@H]3CC[C@@]21C`, the Potency entry in [1], in [16], in assay [15], in assay [14], in assay [12] and in assay [5] was “inactive” throughout. For the same compound, the Potency result in [13], in assay [6], in [7], in assay [8] and in assay [9] was “inactive” throughout. Besides, in assay [4], the outcome was inactive. The Potency in assay [10] is 33.1 µM (active).

For the origin of these results see PubChem BioAssay (Tox21).
